Assay results from PubChem BioAssay (NCATS).
Results filed as inconclusive are left out. Calls of active or inactive are those of the source. Calls come from the whole dose curve.

Each compound was assayed against Nucleoprotein (Lymphocytic choriomeningitis virus (strain Armstrong)) (UniProt P09992) (assay: qHTS for Inhibitors of the Functional Ribonucleoprotein Complex (vRNP) of Lymphocytic Choriomeningitis Arenaviruses (LCMV): LCMV Primary Screen - GLuc reporter signal (AID 1347086; note: nearly all actives have a fitted effect of over 70% in size)). Settings: LCMV minigenome vRNP cell assay, Gaussia luciferase reporter; series mostly up to 57.5 µM; activity change, negative = inhibition: at the top concentration.
Chain of Nucleoprotein (Lymphocytic choriomeningitis virus (strain Armstrong)) (P09992 whole entry, looked up): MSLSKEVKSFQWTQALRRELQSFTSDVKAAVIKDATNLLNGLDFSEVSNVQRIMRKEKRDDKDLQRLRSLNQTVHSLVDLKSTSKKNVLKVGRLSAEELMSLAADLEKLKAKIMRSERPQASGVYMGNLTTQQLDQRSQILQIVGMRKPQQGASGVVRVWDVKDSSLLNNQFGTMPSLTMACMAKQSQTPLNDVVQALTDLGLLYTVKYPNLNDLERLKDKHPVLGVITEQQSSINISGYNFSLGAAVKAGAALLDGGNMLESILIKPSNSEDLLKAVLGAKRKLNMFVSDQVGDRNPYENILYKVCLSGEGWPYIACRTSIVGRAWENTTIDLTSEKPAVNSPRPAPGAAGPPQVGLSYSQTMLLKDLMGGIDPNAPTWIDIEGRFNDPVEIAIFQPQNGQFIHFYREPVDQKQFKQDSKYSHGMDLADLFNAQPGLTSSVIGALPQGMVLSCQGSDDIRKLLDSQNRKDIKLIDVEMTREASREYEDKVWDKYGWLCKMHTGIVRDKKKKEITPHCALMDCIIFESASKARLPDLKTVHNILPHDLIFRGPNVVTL
% is set by controls: 0 for no effect and ±100 for the full control effect; potency is the fitted concentration of half-maximal effect.

Row | SMILES | Potency | activity change, negative = inhibition
1 | c1ccc2c(c1)CCCC2C1=NCCN1 (centres undefined) | inactive | –
2 | NCc1ccc(S(N)(=O)=O)cc1 | – | 0.657% (inactive)
3 | CC(C)(C)NC[C@H](O)COc1nsnc1N1CCOCC1 | inactive | –
4 | N[C@@H](Cc1cc(I)c(Oc2ccc(O)c(I)c2)c(I)c1)C(=O)O | – | -26.9% (inactive)
5 | NC(=O)N1c2ccccc2C=Cc2ccccc21 | inactive | –
6 | Cc1cccc(C)c1NC(=O)CC12CCCN1CCC2 | – | 11.9% (inactive)
7 | CC(=O)OC[C@H]1O[C@@H](n2ncc(=O)[nH]c2=O)[C@H](OC(C)=O)[C@@H]1OC(C)=O | – | -70% (inactive)
8 | CCCC(=O)Nc1ccc(O)c(C(C)=O)c1 | – | 18% (inactive)
9 | CN1C(C)(C)CCCC1(C)C | – | 0.142% (inactive)
10 | CN1C[C@@H]2C[C@H]1CN2c1cc2c(cc1F)c(=O)c(C(=O)O)cn2C1CC1 | – | 2.77% [at 24.7 µM] (inactive)
11 | CCCCC(CC)CNC(=O)CC(C)OC(=O)CCC(=O)O (centres undefined) | – | 4.33% (inactive)
12 | Cn1c(=O)c2[nH]cnc2n(C)c1=O | inactive | –
13 | Cc1ccnc(NS(=O)(=O)c2ccc(N)cc2)n1 | – | 3.83% (inactive)
14 | O=C(CCOCCOCCOCCOCCC(=O)Nc1c(I)cc(I)c(C(=O)O)c1I)Nc1c(I)cc(I)c(C(=O)O)c1I | – | 0.0326% (inactive)
15 | CN(C)CCOC(=O)C(c1ccccc1)C1(O)CCCC1 (centres undefined) | – | -1.11% (inactive)
16 | CCN[C@H]1CN(CCCOC)S(=O)(=O)c2sc(S(N)(=O)=O)cc21 | – | 15.3% (inactive)
17 | CC(=O)Oc1cccc2c1C(=O)c1c(OC(C)=O)cc(C(=O)O)cc1C2=O | – | -4.94% (inactive)
18 | O=C1c2ccccc2CCc2ccccc21 | – | 9.46% (inactive)
19 | CC(CCc1ccc(O)cc1)NCCc1ccc(O)c(O)c1 (centres undefined) | inactive | –
20 | CO/N=C(/C(=O)N[C@@H]1C(=O)N2C(C(=O)OCOC(=O)C(C)(C)C)=C(C)CS[C@H]12)c1csc(N)n1 | – | 15% (inactive)

Row | SMILES | Potency | activity change, negative = inhibition
21 | CCO[C@H](Cc1ccc(OCCc2ccc(OS(C)(=O)=O)cc2)cc1)C(=O)O | – | 37.1% (inactive)
22 | COC(=O)N/N=C/c1c[n+]([O-])c2ccccc2[n+]1[O-] | – | 5.72% (inactive)
23 | Cc1c(C(=O)O)c(O)cc2c1C(=O)c1c(O)c([C@@H]3O[C@H](CO)[C@@H](O)[C@H](O)[C@H]3O)c(O)c(O)c1C2=O | – | 2.77% (inactive)
24 | CCCCCCCCCCCCCCCC(=O)OC(C)C | – | 15.7% (inactive)
25 | CC(=O)Nc1ccc(CC(=O)O)cc1 | – | 9.13% (inactive)
26 | COc1cc(/C=C/C(=O)O[C@H]2CC[C@]34C[C@]35CC[C@]3(C)[C@@H]([C@H](C)CCC=C(C)C)CC[C@@]3(C)[C@@H]5CC[C@H]4C2(C)C)ccc1O | – | 2.87% (inactive)
27 | CC(=O)OC[C@H]1O[C@@H](OC(C)=O)[C@H](OC(C)=O)[C@@H]1OC(C)=O | – | 7.03% (inactive)
28 | C[C@H]1C[C@H](O)c2ccsc2S1(=O)=O | – | -9.15% (inactive)
29 | CCCOC(=O)c1ccccc1 | inactive | –
30 | Cc1ccc(S(=O)(=O)NC(=O)NC2CCCCC2)cc1 | – | 11.9% (inactive)
31 | CC(C)(C)NCC(O)COc1ccc(NC(=O)NC2CCCCC2)cc1 (centres undefined) | – | -1.8% (inactive)
32 | O=C1CN(/N=C/c2ccc([N+](=O)[O-])o2)C(=O)N1 | – | -38.8% (inactive)
33 | CCNC(=O)/C=C/c1cccc(Br)c1 | – | 9.05% (inactive)
34 | O=C(N[C@H](CO)[C@H](O)c1ccc([N+](=O)[O-])cc1)C(Cl)Cl | inactive | –
35 | CCCCC(CC)CN1CN(CC(CC)CCCC)CC(C)(N)C1 (centres undefined) | – | 4.94% (inactive)
36 | NC(N)=NCCN1CCCCCCC1 | – | -0.256% [at 0.757 µM] (inactive)
37 | CCC(C(=O)OCCN(CC)CC)c1ccccc1 (centres undefined) | – | 20.5% (inactive)
38 | CC(=O)Nc1ncc([N+](=O)[O-])s1 | – | 3.55% (inactive)
39 | COc1cccc2c1C(=O)c1c(O)c3c(c(O)c1C2=O)C[C@@](O)(C(C)=O)C[C@H]3O[C@H]1C[C@H](N)[C@H](O)[C@H](C)O1 | 273 nM (active) | –
